Test results: PubChem BioAssay AID1851 (National Center for Advancing Translational Sciences (NCATS), 2009)
The whole screen tested about 16,000 compounds, of which about 5,700 (36%) were called active. Another 24% or so got no clear call; they are omitted. Calls follow the shape of the dose curve; as a rule, active = well fitted curve in the direction sought with a large enough effect; inconclusive = small, poorly fitted or top-dose-only effect, or effect the other way; inactive = no such curve, though single readings can be large or run the other way. Some of the results follow. Peptide text beside a SMILES is read from it. * marks the point of attachment. Cbz = O=C(OCc1ccccc1)*

Biological target: Cytochrome P450 1A2 (Homo sapiens) (UniProt P05177)
Sequence (P05177 whole entry, looked up): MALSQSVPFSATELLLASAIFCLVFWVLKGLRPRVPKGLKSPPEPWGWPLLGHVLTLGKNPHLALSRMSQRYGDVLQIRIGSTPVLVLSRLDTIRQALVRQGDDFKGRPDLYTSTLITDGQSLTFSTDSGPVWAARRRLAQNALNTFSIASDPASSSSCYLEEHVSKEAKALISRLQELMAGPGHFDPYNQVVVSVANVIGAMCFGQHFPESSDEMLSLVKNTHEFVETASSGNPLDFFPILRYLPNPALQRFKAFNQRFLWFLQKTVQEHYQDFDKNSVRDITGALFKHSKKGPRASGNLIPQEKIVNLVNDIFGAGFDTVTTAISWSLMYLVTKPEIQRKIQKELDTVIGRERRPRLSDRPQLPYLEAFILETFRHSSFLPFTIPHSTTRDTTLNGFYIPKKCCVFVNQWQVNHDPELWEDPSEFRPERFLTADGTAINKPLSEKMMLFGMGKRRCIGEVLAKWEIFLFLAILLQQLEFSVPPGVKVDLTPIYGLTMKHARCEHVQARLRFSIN
Assay: Cytochrome panel assay with activity outcomes
Conditions: recombinant CYP, pro-luciferin dealkylation, luminescence, p450-cyp1a2; series mostly up to 57.1 µM; activity, negative = inhibition: at the top concentration
% is scaled to controls: 0 for no effect and ±100 for the full control effect.

SMILES | activity, negative = inhibition | AC50
CN(C)C(=O)c1ccc(-c2nccc(Nc3ccc(F)cc3)n2)cc1 | – | 6.31 µM (active)
Cc1cc(Oc2ccccc2)nc(NCc2ccccc2)n1 | – | 12.6 µM (active)
COCCNc1ncnc2ccc(-c3ccoc3)cc12 | – | 15.8 µM (active)
COc1ccc(CNCCC(c2ccc(OC(C)C)cc2)C(C)C)cc1OC (centres undefined) | -12.1% (inactive) | –
O=C(CCCCn1c(=S)[nH]c2ccsc2c1=O)NCc1ccco1 | – | 1.26 µM (active)
Oc1ccccc1CNn1cnnc1 | -6.12% (inactive) | –
CN1CCN(C2=Cc3ccccc3Oc3ccc(Cl)cc32)CC1 | – | 20 µM (active)
CCCNC(=O)OC[C@@H]1O[C@H](CCO/N=C\[C@@H](C)[C@H](OCc2ccccc2)C(C)C)C=C[C@@H]1Oc1ccc(OC)cc1 | -5.94% [at 11.4 µM] (inactive) | –
COc1ccccc1CN1CC[C@@]2(CCCN(C(=O)c3c(C)noc3C)C2)C1 | 12.4% (inactive) | –
CCOC(=O)C(C)Sc1ncc(OC)c(Sc2ccc(Cl)cc2)n1 (centres undefined) | – | 12.6 µM (active)
Cc1noc(C)c1-c1nccc(N(C)C)n1 | – | 0.631 µM (active)
CCOC(=O)NNC1CC(=O)N(c2ccc(OC)cc2)C1=O (centres undefined) | -9.03% (inactive) | –
C=CC[C@@H]1C=C[C@H](O/N=C(\C)CCN2CCc3nc(-c4ccccc4)c(-c4ccccc4)cc3C2)[C@H](CO)O1 | 5.54% [at 11.4 µM] (inactive) | –
CNC(=O)/C(C#N)=c1\s/c(=C/C(=O)OC)c(=O)n1-c1ccccc1 | -4.92% (inactive) | –
C=CCNC(=S)Nc1ccc2nc(C)c(C)nc2c1 | – | 4.47 µM (active)
CO[C@@H]1COC(=O)[C@@H](CCSC)NC(=O)C/C=C\[C@@H](C)COC(=O)[C@H](C)NC(=O)C/C=C\[C@H]1C | -5.08% [at 11.4 µM] (inactive) | –
O=C1NC(=S)N/C1=C/c1cccc([N+](=O)[O-])c1O | -17.8% (inactive) | –
COc1ccc(C(C(=O)NC2CCCCC2)N(C(=O)CCCC(=O)Nc2ccccn2)c2ccc3c(c2)OCCO3)cc1 (centres undefined) | 5.6% (inactive) | –
CC(C)=NO[C@@H](C)CN1CCCCc2nc(C)c(C)cc21 | -10.5% [at 11.4 µM] (inactive) | –
C=CCNc1nc(Cl)nc(Nc2ccc(OC)cc2)n1 | – | 2.51 µM (active)
CN(CC(=O)O/N=C(\N)c1ccccn1)S(=O)(=O)c1ccccc1 | -9.06% (inactive) | –
COCCNC(=O)Cn1cnc2ccc(S(=O)(=O)N3CCC(C)CC3)cc2c1=O | -6.54% (inactive) | –
CCCC/C=C/C(NC(=O)c1cccs1)c1ccccc1 (centres undefined) | – | 1.58 µM (active)
Cc1ccc(C(=O)/C=C2\NCC(C)NC2=O)cc1 (centres undefined) | – | 15.8 µM (active)

SMILES | activity, negative = inhibition | AC50
NCCS(=O)O | -5.92% (inactive) | –
CC[C@H]1CN(C)[C@H]2Cc3c([nH]c4ccccc34)C(=O)C[C@H]1[C@H]2C(=O)OC | -10.5% [at 11.4 µM] (inactive) | –
O=c1c(-c2ccc(O)cc2)coc2cc(O)cc(O)c12 | – | 5.01 µM (active)
CN[C@@H](c1ccncc1)[C@@H](NC)c1ccncc1 | -13.3% [at 11.4 µM] (inactive) | –
CC(=O)N(/N=C1\Sc2ccccc2C1=O)c1ccccc1 | – | 2.24 µM (active)
O=c1ccn([C@@H]2O[C@@H](COP(=O)(O)OP(=O)(O)O)[C@H](O)[C@@H]2O)c(=O)[nH]1 | -0.565% (inactive) | –
O=C(O)CCc1ccc(-c2ccc(Cl)cc2)n1CCC(=O)O | -20.3% (inactive) | –
C=CCNC(=O)c1ccc2nc(-c3ccccc3)c(-c3ccccc3)nc2c1 | – | 15.8 µM (active)
CC[C@H]1C2=C3C(CC[C@H]4C(OCc5ccc(F)cc5C(F)(F)F)OC[C@](C)([C@@H]34)N(C(=O)OC(C)(C)C)C2)C2COC(=O)OCC21 (some centres undefined) | -14.8% (inactive) | –
CC(C)[C@H](NC(=O)OCc1ccccc1)C(=O)N[C@H](C=O)Cc1ccccc1 (Cbz-Val-Phe-aldehyde) | -20.6% (inactive) | –
NN(CC(=O)O)CC(=O)O | 1.78% [at 11.4 µM] (inactive) | –
CCn1nnnc1SCC(=O)c1ccc2c(c1)OCCO2 | – | 8.91 µM (active)
Cc1cccc(C)c1NC(=O)N1CCC(N2CCCCC2)CC1 | -15.1% (inactive) | –
N=C(N)SCCN | -7.64% (inactive) | –
Cc1ccc(NC(=O)N/C=C/c2ccco2)cc1C | – | 7.08 µM (active)
O=C(c1ccc(Cl)cc1)N1CCN(C(=O)c2ccco2)CC1 | 4.7% (inactive) | –
COC(=O)[C@@H]1C[C@H]1[C@@H](NC(=O)c1cc(C)on1)c1ccccc1 | – | 20 µM (active)
COc1ccc(NC(=O)c2cc(-c3cccnc3)nc3ccc(C)cc23)cc1OC | -24.8% (inactive) | –
CN(C)C(=O)N1CCCC(C(=O)NCCc2ccccc2)C1 (centres undefined) | 8.15% (inactive) | –
CC(C)=NOC[C@@H](O)COCc1ccco1 | 4.83% [at 11.4 µM] (inactive) | –
CC(C)(C)N(NC(=O)Nc1ccccc1)C(=O)c1ccccc1Cl | 5.62% (inactive) | –
COc1ccc(C(C)=O)c(OC(=O)c2ccco2)c1 | – | 2 µM (active)
CN(C)CCNCCN | -0.129% [at 11.4 µM] (inactive) | –
O=c1c(-c2ccc(O)cc2)coc2cc(O)ccc12 | – | 15.8 µM (active)

SMILES | activity, negative = inhibition | AC50
COc1ccc(NC(=O)N2CCC3(CC2)CCN(S(C)(=O)=O)CC3)cc1 | 3.99% (inactive) | –
CO[C@H]1COC(=O)CCC[C@H](C)[C@@H](OC)COC(=O)C/C=C\[C@@H]1C | -4.49% [at 11.4 µM] (inactive) | –
COc1cccc(-c2nc(NCc3cnc(C)cn3)c3ccccc3n2)c1 | – | 0.398 µM (active)
N#Cc1cccc(-c2ccc3ncnc(N4CCNCC4)c3c2)c1 | – | 0.631 µM (active)
Cn1c(=O)c(-c2cc(F)cc(F)c2)nc2cnc(Oc3ccccc3)nc21 | – | 2 µM (active)
CC(C)CC(=O)N1CCN(Cc2cccc(F)c2)CC1 | -7.54% (inactive) | –
O=C(NCC1CCCO1)c1ccc(CS(=O)(=O)Cc2ccc(F)cc2)o1 (centres undefined) | -11.4% (inactive) | –
CCN(CC)c1cc(C)c2cc(NC(=O)CNC(C)=O)ccc2n1 | -11.9% (inactive) | –
Cc1ccc(C(=O)c2cn(-c3ccc(F)c(Cl)c3)nn2)cc1 | 24.6% (inactive) | –
Cn1c(=O)c2[nH]c(-c3ccc(S(=O)(=O)O)cc3)nc2n(C)c1=O | – | inactive
CCCn1c(-c2cccs2)nc2nc3ccccc3nc21 | – | 1.78 µM (active)
Cc1ccc(N(C(C)C(=O)Nc2cc(Cl)ccc2Oc2ccccc2)S(C)(=O)=O)cc1 (centres undefined) | – | inactive
CCN(CC)CCOc1ccc(/C(=C(\Cl)c2ccccc2)c2ccccc2)cc1 | – | 12.6 µM (active)
CC(C)(C)N1C(=O)[C@H]2[C@H]3[C@H](O)[C@H](O)C/C(=N/OC[C@@H](O)COCc4ccco4)[C@H]3CC[C@@H]2C1=O | -7.06% [at 11.4 µM] (inactive) | –
COc1ccc(CNc2ccnc(-c3ccccc3Cl)n2)c(OC)c1 | – | 5.01 µM (active)
O=C1c2ccccc2C(=O)N1CCCSc1ccccc1 | – | 1 µM (active)
Cc1cccc(CNc2ncncc2-c2cccc(C#N)c2)c1 | – | 2.51 µM (active)
FC(F)(F)c1ccccc1-c1cncnc1NCc1cccnc1 | – | 20 µM (active)
Cc1cc(C(=O)CC#N)c(C)n1CC(F)(F)F | – | 15.8 µM (active)
CCCCNN | -6.54% [at 2.29 µM] (inactive) | –
O=C(O)c1ccc(C(=O)c2ccccc2)c(C(=O)O)c1 | 3.14% [at 2.29 µM] (inactive) | –
COC(=O)[C@@]1(Cc2ccc(OC)cc2)[C@H]2c3cc(C(=O)N4CCCC4)n(CCc4c[nH]c5ccc(O)cc45)c3C[C@H]2CN1C(=O)c1ccccc1 | -16.3% (inactive) | –
CC(=O)OC[C@@H]1O[C@H](C/C=N\OC[C@@H](O)COCc2ccco2)C=C[C@@H]1OC(C)=O | 1.52% [at 11.4 µM] (inactive) | –
CN(C)c1ncc2nc(-c3cccc(C#N)c3)c(=O)n(CCC#N)c2n1 | -20.2% (inactive) | –

SMILES | activity, negative = inhibition | AC50
N#CC1(Nc2ccc(-c3ccc(NC4(C#N)CCCC4)cc3)cc2)CCCC1 | – | 3.16 µM (active)
CN(C)c1ccc(-c2cncnc2NCCN2CCOCC2)cc1 | – | 15.8 µM (active)
CNc1nc(-c2ccccc2C(F)(F)F)nc2ccccc12 | – | 0.251 µM (active)
CCOC(=O)CC1C(=O)NCCN1S(=O)(=O)c1ccccc1Cl (centres undefined) | 2.6% (inactive) | –
O=C(c1csnn1)N1CCC2(CC1)CN(Cc1cc(C(F)(F)F)cc(C(F)(F)F)c1)C2 | 5.18% (inactive) | –
CC(C)CN(CC(C)C)C1=N/C(=C\c2ccco2)C(=O)N1c1ccccc1 | -23.4% (inactive) | –
CC1CCN(c2ccccc2NC(=S)NC(=O)c2cccs2)CC1 | – | 7.08 µM (active)
COc1cc(OC)c2cc(-c3ccncc3)cnc2c1 | – | 0.2 µM (active)
O=C(N/C(=C/c1ccc(Br)cc1)c1nc2ccccc2[nH]1)c1ccco1 | – | 7.08 µM (active)
COc1ccc(NC(=O)N2CC3(CCN(C(C)=O)CC3)C2)cc1 | -1.08% (inactive) | –
O=C(Oc1ccccc1)N1CCC2(CC1)CN(c1ccccn1)C2 | -19.3% (inactive) | –
O=C(c1ccco1)N1CCC[C@@]2(CCN(Cc3ccccc3)C2)C1 | -3.18% (inactive) | –
Clc1ccccc1-c1ccc2ncnc(NCc3cccnc3)c2c1 | – | 0.158 µM (active)
N#CCCn1cc(/C=N/O)c(-c2ccc(Cl)cc2)n1 | – | 0.891 µM (active)
O=C(CCc1ccccc1)NNC(=O)C1CCCCC1 | -5.87% (inactive) | –
Clc1ccc(Nc2ncn[nH]2)cc1 | – | 4.47 µM (active)
COC(=O)C/C=C\[C@@H](C)[C@@H](/C=N\O[C@@H](C)CN1CCCc2nc(C)c(C)cc21)NS(=O)(=O)c1ccc(C)cc1 | -5.78% [at 11.4 µM] (inactive) | –
Cc1ccc2nc(-c3cccnc3)oc2c1 | – | 5.01 µM (active)
O=C(CSc1nc2ccccc2s1)NNC(=S)Nc1ccc(Br)cc1 | – | 5.01 µM (active)
CO/N=C\[C@@H](NS(=O)(=O)c1ccc(C)cc1)[C@H](C)/C=C\CC(=O)OC | -9.25% [at 11.4 µM] (inactive) | –
COc1cccc(C(=O)N2N=C(c3cccc(OC)c3)CC2(O)C(F)(F)F)c1 (centres undefined) | – | 14.1 µM (active)
Cc1ccc2c(c1)C1(SCCS1)C(=O)N2 | – | 0.891 µM (active)
